For assay [1], the target named is human Mitogen-Activated Protein Kinase 1 (MAPK 1), MAPK1 (gene 5594) (UniProt P28482). Put plainly: NVS_ENZ_hMAPK1: NovaScreen (NVS) Enzymatic Assay for human Mitogen-Activated Protein Kinase 1 (MAPK 1) (AID 2283175). The procedure, abridged: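 Cell-free recombinant human MAPK1 enzymatic assay, fluorescence/electrophoretic mobility shift read at 1 h; loss of signal vs DMSO. Primary screen in duplicate at 25 uM; actives (e.g. ≥30% inhibition) run as concentration-response up to 50 uM.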
human Mitogen-Activated Protein Kinase 1 (MAPK 1), MAPK1 (gene 5594), sequence (P28482 whole entry, looked up): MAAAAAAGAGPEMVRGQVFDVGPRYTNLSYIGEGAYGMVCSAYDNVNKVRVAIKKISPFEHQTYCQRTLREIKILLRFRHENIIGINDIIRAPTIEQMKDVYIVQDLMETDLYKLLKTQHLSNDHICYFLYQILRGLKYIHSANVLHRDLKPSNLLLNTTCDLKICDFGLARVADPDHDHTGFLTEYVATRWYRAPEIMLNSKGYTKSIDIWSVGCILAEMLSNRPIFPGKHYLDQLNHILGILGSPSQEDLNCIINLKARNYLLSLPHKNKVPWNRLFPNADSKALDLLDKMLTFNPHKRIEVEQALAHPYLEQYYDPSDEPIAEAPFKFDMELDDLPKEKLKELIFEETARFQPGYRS

Assay [2] can be described thus: ATG_M_32_XSP2: Attagene TRANS-FACTORIAL Multi-Species (XSP2) HepG2 Assay for M19 Transcription Factor (Internal Marker) (AID 2283826). The procedure, abridged: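 Read-out: fluorescent reporter mRNA fragments resolved by capillary electrophoresis after RT-PCR, gain-of-signal versus DMSO baseline. Cells were human HepG2 carrying transfected multi-reporter units, exposed 24 h. Medium contained 3 nM 6-alpha-fluorotestosterone plus 1.5 nM norgestrel.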

Assay [3] addresses human p21 Activated Kinase 4 (PAK4), PAK4 (gene 10298) (UniProt O96013). Put plainly: NVS_ENZ_hPAK4: NovaScreen (NVS) Enzymatic Assay for human p21 Activated Kinase 4 (PAK4) (AID 2283189). The procedure, abridged:
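Cell-free recombinant human PAK4 activity assay; fluorescent substrate and product separated by electrophoretic mobility shift, read 1 h after dosing. Initially tested in duplicate at 25 uM, relative to DMSO baseline.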

The target of another assay is PPP2CA (gene 5515) (UniProt P67775). Put plainly: NVS_ENZ_hPPP2CA: NovaScreen (NVS) Enzymatic Assay for human Protein Phosphatase 2 Aatalytic subunit Alpha (PPP2CA) (AID 2283199). Summed up:
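Recombinant human PPP2CA with fluorescent substrate; product separated from substrate by electrophoretic mobility shift, read 1.33 h after dosing. Duplicate single-point at 25 uM, then singleton concentration-response up to 50 uM; loss of signal versus DMSO.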

Assay [4] concerns the target rat Monoamine Oxidase, MAO-B, Peripheral (MAOBP), Maob (gene 25750) (UniProt P19643). Nature of the assay: NVS_ENZ_rMAOBP: NovaScreen (NVS) Enzymatic Assay for rat Monoamine Oxidase, MAO-B, Peripheral (MAOBP) (AID 2283242).
The target of assay [5] is Voltage-dependent N-type calcium channel subunit alpha-1B (Rattus norvegicus) (UniProt Q02294). Put plainly: NVS_IC_rCaChN: NovaScreen (NVS) Ion Channel Assay for rat Calcium Channel, Type N (CaChN) (AID 2283317).
Assay [6] addresses rat Oxytocin Receptor (OXT), Oxtr (gene 25342) (UniProt P70536). Put plainly: NVS_GPCR_rOXT: NovaScreen (NVS) G Protein-Coupled Receptor Assay for rat Oxytocin Receptor (OXT) (AID 2283330). Summed up: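 Radioligand displacement on rat uterine membranes, 1 h incubation, filter-based scintillation counting. Chemicals were screened in duplicate at 25 uM, and those passing threshold were retested in concentration-response up to 50 uM. Loss of binding was fitted versus DMSO.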

The target in assay [7] is Norway rat Vesicular Monoamine Transporter (VMAT2), neurotransmitter transporter, Slc18a2 (gene 25549) (UniProt Q01827). Nature of the assay: NVS_TR_rVMAT2: NovaScreen (NVS) Transporter Assay for Norway rat Vesicular Monoamine Transporter (VMAT2), neurotransmitter transporter (AID 2283376).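 Also: actives lower the bound radioligand signal below the DMSO level.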 The procedure, abridged: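 Tissue: rat forebrain extract. Format: competitive radioligand binding, cell-free. Timepoint: 1 h. Readout: filter radiodetection/scintillation. Screen: 25 uM in duplicate, then concentration series for actives. Baseline: DMSO.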
Norway rat Vesicular Monoamine Transporter (VMAT2), neurotransmitter transporter, Slc18a2 (gene 25549), sequence (Q01827 whole entry, looked up): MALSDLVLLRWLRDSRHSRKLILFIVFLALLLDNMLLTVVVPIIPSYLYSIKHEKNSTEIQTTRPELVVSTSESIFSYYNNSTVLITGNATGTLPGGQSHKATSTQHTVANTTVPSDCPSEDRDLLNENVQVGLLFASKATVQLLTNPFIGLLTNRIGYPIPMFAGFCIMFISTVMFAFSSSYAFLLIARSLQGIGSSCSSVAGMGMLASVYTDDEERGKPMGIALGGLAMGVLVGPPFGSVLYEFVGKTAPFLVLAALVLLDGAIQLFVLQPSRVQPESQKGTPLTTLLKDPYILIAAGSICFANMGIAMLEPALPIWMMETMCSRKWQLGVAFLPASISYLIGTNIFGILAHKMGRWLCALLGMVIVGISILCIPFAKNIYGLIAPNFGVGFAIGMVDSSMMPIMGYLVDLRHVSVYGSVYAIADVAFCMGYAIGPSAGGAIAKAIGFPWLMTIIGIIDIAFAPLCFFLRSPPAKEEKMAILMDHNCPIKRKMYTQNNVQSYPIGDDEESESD

The target of assay [8] is human Acetylcholinesterase (AChE), ACHE (gene 43) (UniProt P22303). Nature of the assay: NVS_ENZ_hAChE: NovaScreen (NVS) Enzymatic Assay for human Acetylcholinesterase (AChE) (AID 2283129). Summed up:
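Cell-free colorimetric enzyme-activity assay; compounds read 0.33 hour after dosing, loss of signal vs DMSO baseline. Primary screen in duplicate at 25 uM single concentration, with active compounds retested in concentration series.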

Assay [9] deals with human Caspase 2 (CASP2), CASP2 (gene 835) (UniProt P42575). Nature of the assay: NVS_ENZ_hCASP2: NovaScreen (NVS) Enzymatic Assay for human Caspase 2 (CASP2) (AID 2283135). Summed up: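 E. coli-expressed enzyme in a cell-free protease assay, fluorescence read 1 h after dosing. Compounds at 25 uM in duplicate, with concentration-response up to 50 uM for hits; loss of signal against DMSO baseline.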

The target of assay [10] is human AMP-activated Protein Kinase, alpha 1 (AMPKa1), PRKAA1 (gene 5562) (UniProt Q13131). Put plainly: NVS_ENZ_hAMPKa1: NovaScreen (NVS) Enzymatic Assay for human AMP-activated Protein Kinase, alpha 1 (AMPKa1) (AID 2283130). The procedure, abridged:
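Recombinant human AMPKα1 activity was measured cell-free by fluorescent substrate conversion with electrophoretic mobility-shift separation, 1 h after dosing. Duplicate single-point screening was at 25 uM; actives (≥30% inhibition) were retested in concentration-response up to 50 uM.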

Assay [11] deals with human Aurora Kinase A - serine/threonine-protein Kinase 6 (AurA), AURKA (gene 6790) (UniProt O14965). Nature of the assay: NVS_ENZ_hAurA: NovaScreen (NVS) Enzymatic Assay for human Aurora Kinase A - serine/threonine-protein Kinase 6 (AurA) (AID 2283142). The procedure, abridged:
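Cell-free enzymatic assay with human Aurora A, 1 hour after dosing. Fluorescent substrate turnover detected after electrophoretic mobility shift separation of substrate and product. Screened at 25 uM, actives retested in concentration-response up to 50 uM.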

The target of assay [12] is human Ephrin type-A Receptor 2 (EphA2), EPHA2 (gene 1969) (UniProt P29317). Put plainly: NVS_ENZ_hEphA2: NovaScreen (NVS) Enzymatic Assay for human Ephrin type-A Receptor 2 (EphA2) (AID 2283155). Summed up: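 Cell-free recombinant EphA2 kinase with specific substrate, 1 h, fluorescence with electrophoretic mobility-shift separation of substrate and product. Primary screen at 25 uM in duplicate; hits retested in singleton concentration-response up to 50 uM, referenced to DMSO.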
human Ephrin type-A Receptor 2 (EphA2), EPHA2 (gene 1969), sequence (P29317 whole entry, looked up): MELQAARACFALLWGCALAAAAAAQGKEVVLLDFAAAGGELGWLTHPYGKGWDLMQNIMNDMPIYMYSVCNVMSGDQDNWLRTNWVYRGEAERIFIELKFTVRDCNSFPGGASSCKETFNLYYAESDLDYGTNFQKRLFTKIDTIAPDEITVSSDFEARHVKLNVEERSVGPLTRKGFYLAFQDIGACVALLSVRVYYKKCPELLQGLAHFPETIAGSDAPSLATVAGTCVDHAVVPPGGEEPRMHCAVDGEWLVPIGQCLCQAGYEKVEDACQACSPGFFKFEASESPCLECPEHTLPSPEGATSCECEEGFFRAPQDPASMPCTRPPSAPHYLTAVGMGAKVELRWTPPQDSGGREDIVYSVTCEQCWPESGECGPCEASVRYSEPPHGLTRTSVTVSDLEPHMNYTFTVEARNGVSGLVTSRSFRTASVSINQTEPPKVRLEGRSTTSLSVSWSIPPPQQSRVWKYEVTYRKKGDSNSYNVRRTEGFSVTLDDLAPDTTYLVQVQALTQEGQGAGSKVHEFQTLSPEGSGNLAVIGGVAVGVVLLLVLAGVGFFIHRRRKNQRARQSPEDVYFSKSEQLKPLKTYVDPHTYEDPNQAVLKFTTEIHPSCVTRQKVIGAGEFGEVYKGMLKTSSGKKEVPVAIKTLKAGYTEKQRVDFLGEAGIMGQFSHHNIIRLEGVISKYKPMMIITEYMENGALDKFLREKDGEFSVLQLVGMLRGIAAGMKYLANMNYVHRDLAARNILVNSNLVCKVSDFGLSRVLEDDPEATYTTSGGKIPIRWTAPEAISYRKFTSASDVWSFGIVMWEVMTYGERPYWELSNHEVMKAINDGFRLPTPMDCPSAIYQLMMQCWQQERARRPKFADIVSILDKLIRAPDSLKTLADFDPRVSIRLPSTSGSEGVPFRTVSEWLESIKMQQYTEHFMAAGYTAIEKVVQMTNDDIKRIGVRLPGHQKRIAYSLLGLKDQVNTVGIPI

Assay [13] has as its target human Fibroblast Growth Factor Receptor 1 (FGFR1), FGFR1 (gene 2260) (UniProt P11362). Nature of the assay: NVS_ENZ_hFGFR1: NovaScreen (NVS) Enzymatic Assay for human Fibroblast Growth Factor Receptor 1 (FGFR1) (AID 2283159). The procedure, abridged: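 Cell-free recombinant kinase with fluorescent substrate, product separated by electrophoretic mobility shift; read 1 hour after dosing, loss of signal relative to DMSO. Initial screen in duplicate at 25 uM, actives followed in concentration series.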

Assay [14] concerns the target human MET Proto-Oncogene, Receptor Tyrosine Kinase (MET), MET (gene 4233) (UniProt P08581). Put plainly: NVS_ENZ_hMet: NovaScreen (NVS) Enzymatic Assay for human MET Proto-Oncogene, Receptor Tyrosine Kinase (MET) (AID 2283180). The procedure, abridged:
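Cell-free MET kinase assay using recombinant protein and fluorescent substrate, with mobility-shift separation; read 1 h after dosing. Primary duplicate at 25 uM; actives in singleton concentration-response to 50 uM maximum. Signal loss versus DMSO.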

Assay [15] has as its target human Phosphatase and Tensin Homolog (PTEN), PTEN (gene 5728) (UniProt P60484). Nature of the assay: NVS_ENZ_hPTEN: NovaScreen (NVS) Enzymatic Assay for human Phosphatase and Tensin Homolog (PTEN) (AID 2283203). Summed up:
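Cell-free recombinant human PTEN with fluorescent substrate; product separated by electrophoretic mobility shift and read by fluorescence 1 h after dosing. Primary screen in duplicate at 25 uM, actives followed in concentration series versus DMSO.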

This passage reports outcome and AC50 results from PubChem BioAssay (EPA / NIEHS).

The structures appear in SMILES notation. Inconclusive results are not listed. Active and inactive are the calls of the source. The calls were made as follows: active = hit-call score of the fitted dose curve at least 0.9, where 1 is the maximum; inconclusive = response in the unintended direction; inactive = score below 0.9.

rat Oxytocin Receptor (OXT), Oxtr (gene 25342), sequence (P70536 whole entry, looked up): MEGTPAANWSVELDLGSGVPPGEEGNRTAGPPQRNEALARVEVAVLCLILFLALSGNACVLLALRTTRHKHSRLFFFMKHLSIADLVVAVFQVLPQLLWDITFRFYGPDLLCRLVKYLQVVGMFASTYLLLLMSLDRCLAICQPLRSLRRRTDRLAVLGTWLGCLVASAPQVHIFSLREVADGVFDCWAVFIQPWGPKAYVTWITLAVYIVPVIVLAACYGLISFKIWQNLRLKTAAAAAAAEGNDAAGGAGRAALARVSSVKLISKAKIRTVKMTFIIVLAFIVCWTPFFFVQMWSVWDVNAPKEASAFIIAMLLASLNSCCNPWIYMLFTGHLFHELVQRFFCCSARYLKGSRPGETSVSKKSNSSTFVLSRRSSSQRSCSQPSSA
human Phosphatase and Tensin Homolog (PTEN), PTEN (gene 5728), sequence (P60484 whole entry, looked up): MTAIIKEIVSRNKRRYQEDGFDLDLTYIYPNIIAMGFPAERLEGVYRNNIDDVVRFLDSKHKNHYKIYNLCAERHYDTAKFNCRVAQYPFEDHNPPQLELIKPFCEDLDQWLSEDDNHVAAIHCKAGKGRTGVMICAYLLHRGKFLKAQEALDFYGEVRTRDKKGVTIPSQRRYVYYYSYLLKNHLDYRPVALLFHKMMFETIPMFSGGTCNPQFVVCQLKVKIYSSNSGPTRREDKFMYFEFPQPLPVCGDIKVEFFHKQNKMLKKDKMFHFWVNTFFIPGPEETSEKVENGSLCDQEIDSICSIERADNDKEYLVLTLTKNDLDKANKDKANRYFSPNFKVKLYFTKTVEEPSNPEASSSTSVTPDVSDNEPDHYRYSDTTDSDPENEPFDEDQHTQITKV
human Acetylcholinesterase (AChE), ACHE (gene 43), sequence (P22303 whole entry, looked up): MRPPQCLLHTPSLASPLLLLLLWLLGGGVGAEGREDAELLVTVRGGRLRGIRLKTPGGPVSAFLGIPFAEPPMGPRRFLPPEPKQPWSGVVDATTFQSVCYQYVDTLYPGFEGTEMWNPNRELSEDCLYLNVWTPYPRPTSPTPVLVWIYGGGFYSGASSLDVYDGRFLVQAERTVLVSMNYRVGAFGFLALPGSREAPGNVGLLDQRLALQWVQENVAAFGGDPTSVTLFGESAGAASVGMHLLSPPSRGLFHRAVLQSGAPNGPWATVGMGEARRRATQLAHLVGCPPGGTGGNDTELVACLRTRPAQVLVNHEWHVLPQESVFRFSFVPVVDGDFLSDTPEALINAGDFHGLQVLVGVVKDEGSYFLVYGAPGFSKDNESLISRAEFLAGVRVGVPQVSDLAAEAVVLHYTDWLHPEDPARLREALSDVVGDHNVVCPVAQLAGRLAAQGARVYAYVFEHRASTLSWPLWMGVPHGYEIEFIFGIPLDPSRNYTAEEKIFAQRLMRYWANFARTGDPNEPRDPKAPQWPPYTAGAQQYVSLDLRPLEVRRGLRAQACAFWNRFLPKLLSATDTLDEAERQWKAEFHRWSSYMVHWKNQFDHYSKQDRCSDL
human MET Proto-Oncogene, Receptor Tyrosine Kinase (MET), MET (gene 4233), sequence (P08581 whole entry, looked up): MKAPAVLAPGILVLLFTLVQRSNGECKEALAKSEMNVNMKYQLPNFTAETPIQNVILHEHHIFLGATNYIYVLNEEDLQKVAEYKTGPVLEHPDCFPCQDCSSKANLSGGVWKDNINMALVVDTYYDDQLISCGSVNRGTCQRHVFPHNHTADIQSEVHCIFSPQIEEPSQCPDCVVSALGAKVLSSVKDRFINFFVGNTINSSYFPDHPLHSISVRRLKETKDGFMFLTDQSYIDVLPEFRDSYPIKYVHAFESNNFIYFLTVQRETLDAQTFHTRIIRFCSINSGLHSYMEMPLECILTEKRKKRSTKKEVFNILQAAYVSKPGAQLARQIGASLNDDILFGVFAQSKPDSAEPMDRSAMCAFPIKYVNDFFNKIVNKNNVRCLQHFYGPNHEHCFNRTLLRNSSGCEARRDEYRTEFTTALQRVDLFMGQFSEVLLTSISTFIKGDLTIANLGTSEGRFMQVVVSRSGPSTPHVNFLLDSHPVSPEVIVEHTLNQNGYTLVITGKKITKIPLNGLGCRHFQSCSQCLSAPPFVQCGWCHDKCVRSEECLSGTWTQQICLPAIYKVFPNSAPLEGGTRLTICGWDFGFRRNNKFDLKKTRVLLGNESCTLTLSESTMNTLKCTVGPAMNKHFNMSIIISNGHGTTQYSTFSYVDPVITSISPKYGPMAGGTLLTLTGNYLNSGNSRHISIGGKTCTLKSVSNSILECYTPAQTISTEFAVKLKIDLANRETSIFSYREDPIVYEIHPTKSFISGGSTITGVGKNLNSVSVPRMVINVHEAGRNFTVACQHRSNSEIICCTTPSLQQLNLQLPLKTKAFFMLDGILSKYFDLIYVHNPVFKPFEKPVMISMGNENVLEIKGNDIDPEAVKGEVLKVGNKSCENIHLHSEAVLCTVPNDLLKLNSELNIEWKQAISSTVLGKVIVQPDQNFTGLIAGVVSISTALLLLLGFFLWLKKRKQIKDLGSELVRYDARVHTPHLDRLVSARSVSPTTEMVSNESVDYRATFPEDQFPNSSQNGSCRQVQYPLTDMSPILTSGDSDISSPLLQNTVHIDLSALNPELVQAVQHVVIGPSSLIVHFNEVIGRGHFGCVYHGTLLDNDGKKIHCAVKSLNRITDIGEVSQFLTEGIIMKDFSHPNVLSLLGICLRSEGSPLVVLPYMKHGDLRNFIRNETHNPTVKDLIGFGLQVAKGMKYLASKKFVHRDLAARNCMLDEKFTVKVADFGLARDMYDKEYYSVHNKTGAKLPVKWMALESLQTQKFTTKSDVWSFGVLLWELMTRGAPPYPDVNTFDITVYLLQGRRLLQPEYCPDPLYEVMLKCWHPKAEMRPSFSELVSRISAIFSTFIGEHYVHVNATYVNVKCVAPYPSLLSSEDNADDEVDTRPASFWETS
PPP2CA (gene 5515), sequence (P67775 whole entry, looked up): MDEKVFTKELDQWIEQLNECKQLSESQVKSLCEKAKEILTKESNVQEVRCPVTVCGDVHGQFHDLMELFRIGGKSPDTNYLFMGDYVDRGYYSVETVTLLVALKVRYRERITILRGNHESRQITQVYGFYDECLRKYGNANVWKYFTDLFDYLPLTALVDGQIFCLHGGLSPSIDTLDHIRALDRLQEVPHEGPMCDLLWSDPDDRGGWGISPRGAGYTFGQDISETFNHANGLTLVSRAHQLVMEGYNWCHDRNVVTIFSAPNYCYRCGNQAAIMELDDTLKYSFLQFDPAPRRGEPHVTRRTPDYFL

Take `CC(C)CCCCCCc1ccc(O)cc1`: the compound was classed as inactive in assay [1] and in [2].
`CCOC(N)=O`: the compound was called inactive in assay [1].
Take `CC[C@H](C)C(=O)O[C@H]1C[C@@H](C)C=C2C=C[C@H](C)[C@H](CC[C@@H]3C[C@@H](O)CC(=O)O3)[C@H]21`: the call in assay [3] was inactive.
In the case of `CN1CCC[C@H]1c1cccnc1`, the result with PPP2CA (gene 5515) was inactive.
On to `COc1cccc([C@H](O)C2CCN(CCc3ccc(F)cc3)CC2)c1OC`, for which the concentration at half-maximal activity (AC50) in assay [4] was 12.5 µM (active).
For the compound `COC(=O)CCC(=O)OC`, in [5], the result was inactive.
On to `Cc1occc1C(=O)Nc1ccc(C(=O)N2CCC(F)(F)/C(=C\C(=O)N3CCC(N4CCCCC4)CC3)c3ccccc32)cc1`, for which the half-maximal activity concentration (AC50) was 0.119 µM (active) in assay [6] and 5.73 µM (active) in [7].
Take `Cc1nc(-c2ccc3c(c2)CCN(CCC2CCC(NC(=O)/C=C/c4ccc(F)cc4)CC2)CC3)no1` (centres undefined): the compound was called inactive in assay [6].
With `Cc1ccccc1Cl`, the call in assay [7] was inactive.
Turning to `c1ccc2c(c1)Cc1ccccc1-2`, the call in assay [8] and in assay [9] was inactive.
Regarding `O=C(O)c1cccc(Oc2ccccc2)c1`, the result in assay [10], in [11], in [12], in assay [13], in [14] and in assay [15] was inactive.
